Compound activity from PubChem BioAssay.
An excerpt weighted towards active compounds, which were near 6% of everything screened.
D1 antagonist – human D1 dopamine receptor antagonism. activity change, negative = inhibition, % at 10 µM. actives 3.2% (n = 360,000). HEK293 TREx D1 cells, calcium flux, dopamine EC80; active compounds read low. P21728; in the data active = activity change below about -30%; note: % is set by controls: 0 for no effect and ±100 for the full control effect
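Calcium flux readout: force-coupled, inducible Hek293 Trex D1 line, cells induced overnight at 30 C with tetracycline, dye-loaded 30–90 min at RT. Antagonism scored against EC80 dopamine challenge given 180 s after compound.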
DRD3 antagonist – blocks the human D3 dopamine receptor; max response, negative = inhibition, %; P35462; actives 2.5% (n = 360,000); D3R cells, DiscoveRx beta-arrestin luminescence, antagonist mode; active compounds read low; in the data active = max response below about -50%; inconclusive = no clear call, values can overlap the other calls; note: % is set by controls: 0 for no effect and ±100 for the full control effect
Target sequence (P35462 whole entry, looked up): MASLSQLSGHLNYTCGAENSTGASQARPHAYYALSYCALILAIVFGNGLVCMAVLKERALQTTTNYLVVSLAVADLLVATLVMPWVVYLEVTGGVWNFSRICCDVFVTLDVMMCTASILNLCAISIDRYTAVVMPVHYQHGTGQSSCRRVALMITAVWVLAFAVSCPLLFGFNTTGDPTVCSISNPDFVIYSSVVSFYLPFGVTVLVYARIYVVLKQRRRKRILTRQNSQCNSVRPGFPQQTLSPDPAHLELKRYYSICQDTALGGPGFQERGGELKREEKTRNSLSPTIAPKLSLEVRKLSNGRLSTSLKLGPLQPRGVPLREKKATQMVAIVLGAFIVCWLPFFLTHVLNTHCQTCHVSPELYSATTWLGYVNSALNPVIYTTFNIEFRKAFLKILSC
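Cells expressing the human receptor were seeded at 1500 cells/well, incubated overnight at 37 degrees C in 5% CO2, then exposed to library compounds with dopamine controls for 90 minutes at 37 degrees C before luminescent detection.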
D1 PAM – enhances dopamine response at the human D1 receptor | AID 504651 | HEK293 TREx D1 cells, calcium flux, dopamine EC20 potentiation | P21728 | potentiation, % at 10 µM | actives 0.036% (n = 360,000); in the data active = potentiation above about 30%; note: 0% is about no effect
DRD3 agonist – activates the human D3 dopamine receptor; D3R DiscoveRx beta-arrestin cells, luminescence, 90 min; P35462; actives 0.58% (n = 410,000); max activation, %; AID 652048; in the data active = max activation above about 30%; note: 0% is about no effect
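Agonist-mode cell screen: cells plated at 1500/well and incubated overnight at 37 °C, then exposed to library compounds for 90 min at 37 °C. Detection reagent was added for 30–60 min at room temperature, and luminescence was read.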
D1 agonist – activates the human D1 dopamine receptor. HEK293 T-REx D1 cells, calcium flux, agonist mode. activation, % at 2 µM. AID 504660. actives 1% (n = 360,000). P21728; in the data active = activation above about 30%; note: 0% is about no effect
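Tetracycline-induced HEK293 TREx D1 cells, force-coupled to calcium signalling, were dye-loaded with a no-wash calcium kit. Compound was pin-added after a 10 s baseline. Fluorescence was read kinetically at 1 cycle/s for 180 s, with calcium rises flagged as agonism.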
* marks the source's active call; other numbers are inactive results; ? = inconclusive; · = no result shown.

SMILES	D1 antagonist	DRD3 antagonist	D1 PAM	DRD3 agonist	D1 agonist
Nc1ccn(CC(=O)N[C@H](CO)Cc2c[nH]c3ccccc23)c(=O)n1	-34*	-19	-4	5	1
CCOc1ccc(NC(=O)c2ccc3nc(C(C)C)oc3c2)cc1	-2	·	0	3	8
Cc1cc(C)c2nc(C)cc(N/N=C/c3ccc(O)cc3)c2c1	-2	?	-4	-18	9
COc1ccc(NC(=O)c2nc(C)c(C3(C)CC(c4ccccc4)=NO3)s2)cc1 (stereo not given)	4	-12	-1	-12	6
CC(Sc1nncn1C)C(=O)Nc1ccc(N2CCCCC2)cc1 (stereo not given)	-35*	-10	0	0	2
CCOc1ccc(Nc2sc(C(=O)c3ccc(F)cc3)c(N)c2S(=O)(=O)c2ccc(C)cc2)cc1	-41*	·	0	-5	48*
CCOc1ccc(CN(CCc2ccc3c(c2)OCO3)Cc2cc(OC)cc(OC)c2)cc1	0	·	-4	-3	7
COC(=O)C1CCN(C(c2ccccc2)c2sc3nc(-c4ccco4)nn3c2O)CC1 (stereo not given)	·	·	0	-15	-1
Cc1ccc(CNC(=O)/C=C/c2c(Cl)cccc2Cl)cc1	-36*	10	-2	-1	6
Fc1ccc(-c2cc(C(F)(F)C(F)F)[nH]n2)cc1	-48*	13	-15	-3	64*
CCOc1ccc(-c2cn3c(n2)sc2cc(C(=O)NCCc4ccc(OC)cc4OC)ccc23)cc1	0	·	-3	1	1
CCc1cccc(C)c1NC(=O)C1CCN(S(=O)(=O)c2cc(Br)cc3c2N(C(C)=O)CC3)CC1	-12	·	1	2	0
CN(C1=C(NC(=O)c2ccccc2)C(=O)c2ccccc2C1=O)C1CCS(=O)(=O)C1 (stereo not given)	-4	-54*	-5	-13	0
c1ccc(CCNc2ccccc2)cc1	-8	·	-6	·	1
COC(=O)c1ccc(NC(=O)c2nc(S(=O)(=O)Cc3cccc(C)c3)ncc2Cl)cc1	32	-53*	10	-28	0
CCCN(C(=O)c1cc(S(=O)(=O)N2CCc3ccccc32)cn1C)c1ccc(OCC)cc1	1	·	-3	-9	-1
CCCCc1nn(-c2cc(Cl)ccc2OC)c2c1C(=O)CC(C)(C)C2	13	-5	-4	1	6
COc1cc(C(C)=O)ccc1Oc1ncnc2c1cnn2-c1ccccc1	-12	8	-7	36*	6
Cc1ccc(S(=O)(=O)c2nc(-c3ccccc3Cl)oc2N2CCN(C)CC2)cc1	·	-55*	·	-17	·
CSc1nc(N)nc2c1ncn2CC(=O)NCc1ccc2[nH]ccc2c1	·	13	·	48*	·
CCCCNc1c(-c2ccc(SC3CCCCC3)cc2)nc2cnccn12	·	106	·	40*	·
CSc1ccc(Nc2nn(-c3ccc(OC(F)(F)F)cc3)nc2C(C)=O)cc1	-20	·	0	12	-1
CC1(C(=O)Nc2cnc3ccccc3c2)CCN1C(=O)CCc1ccccc1 (stereo not given)	·	0	·	54*	·
CCCOc1cccn2c(N(C)C(=O)c3ccccc3F)c(CC)nc12	·	-72*	·	-9	·
Cc1noc(C)c1CSCC(=O)N(C)CC(=O)Nc1ccc(Cl)cc1	-44*	-5	-8	3	3
SMILES	D1 antagonist	DRD3 antagonist	D1 PAM	DRD3 agonist	D1 agonist
CC(Sc1nnnn1-c1ccccc1)C(=O)Nc1ccc(N2CCN(C)CC2)cc1 (stereo not given)	-37*	2	-14	-13	10
Cc1ccc(F)cc1NC(=O)C1C2CCC(O2)C1C(=O)O (stereo not given)	-6	0	1	6	1
CC(C)CCN1CCC(CN2C(=O)C(=O)NC[C@@H]2CC(C)C)CC1	·	?	·	-5	·
Cc1c(Cl)cccc1NC(=S)NN	6	-6	2	2	0
Cc1cccc(NC(=O)c2cccc(S(=O)(=O)N(C)c3ccccc3)c2)n1	-10	-29	1	-15	-1
O=S(=O)(NCc1ccccc1)c1ccc(S(=O)(=O)N(Cc2ccccn2)Cc2ccco2)cc1	-34*	-10	-11	-6	26
Cc1c(C(=O)O)c(C(=O)O)c2n1CCS2	-2	-24	3	-4	4
COc1cccc(-n2c(C)nc3c(cnn3-c3ccc(C)c(C)c3)c2=O)c1	-48*	·	2	9	8
